PubChem BioAssay (EPA / NIEHS)
Activity calls are given as the source filed them. Rule for the calls: active = hit-call score of the fitted dose curve at least 0.9, where 1 is the maximum; inactive = score below 0.9.

Test: ATG_EGR_CIS: Attagene CIS-FACTORIAL HepG2 Assay for human Early Growth Response 1 (EGR1) (AID 2282938)
Settings: HepG2 Attagene CIS-FACTORIAL EGR reporter mRNA; actives raise or lower the signal
Procedure: ATG_CIS is a cell-based, multiplexed-readout assay that uses HepG2, a human liver cell line, with measurements taken at 24 hours after chemical dosing in a 24-well plate.ATG_EGR_CIS is one of 52 assay component(s) measured or calculated from the ATG_CIS assay. It is designed to make measurements of mRNA induction, a form of inducible reporter, as detected with fluorescence intensity signals by Reverse transcription polymerase chain reaction (RT-PCR) and Capillary electrophoresis technology.Data from the assay component ATG_EGR_CIS was analyzed into 1 assay endpoint. This assay endpoint, ATG_EGR_CIS, was analyzed with bidirectional fitting relative to DMSO as the negative control and baseline of activity. Using a type of inducible reporter, measures of mRNA for gain or loss-of-signal activity can be used to understand the reporter gene at the transcription factor-level as they relate to the gene EGR1. Furthermore, this assay endpoint can be referred to as a primary readout, because this assay has produced multiple assay endpoints where this one serves a reporter gene function. To generalize the intended target to other relatable targets, this assay endpoint is annotated to the dna binding intended target family, where the subfamily is zinc finger.
Human liver HepG2 cells are transiently transfected with multiple reporter transcription units (MRTUs) in 6-well plates using FuGene 6 reagent (Roche; 3 ml FuGene/1 mg DNA). The MRTU constructs are regulated by a cis-regulating element (promoter). […] A major difference between the CIS and TRANS system is that in CIS activities of endogenous TFs are measured, whereas the TRANS assay evaluates changes in activities of exogenous, chimeric NR-Gal4 proteins. […] At the end of 24 hour incubation, total RNA was isolated using TriZol reagent (Invitrogen). The isolated RNA is then reverse-transcribed using oligo(dT) primer and Mo-MLV reverse transcriptase (Invitrogen) with DNAse I (Ambion) treatment for 30 min. The one-tenth of the produced cDNA was amplified by PCR using Taq DNA polymerase (Invitrogen) and two reporter sequence-specific primers. The PCR products were fluorescently labeled by primer extension with 6-arboxyfluorescein (6-FAM) 5'-labeled reporter sequence-specific primer (2 min at 95 C, 20 s at 68 C and 10 min at 72 C) and these products were digested with 5U of HpaI (New England Biolabs) for 2h at 37 C. The fragments were purified using Qiaquick PCR columns (Qiagen), analyzed on an ABI 3130xL genetic analyzer (Applied Biosystems) with peak positions identified by using a set of X-rhodamine (ROX)-labeled MapMarker1000 molecular weight standards (BioVentures). The raw capillary electrophoresis data was processed using Attagraph software (Attagene).

AC50, active:
Nc1ccc(N=Nc2ccccc2)c(N)n1 70.5 µM, CCC(=O)Oc1ccc(/C(CC)=C(\CC)c2ccc(OC(=O)CC)cc2)cc1 45.1 µM, c1cc(N(CC2CO2)CC2CO2)ccc1OCC1CO1 (stereo not given) 38.7 µM, O=c1cc(-c2ccccc2)oc2ccccc12 82.1 µM, c1cc(C(c2ccc(OCC3CO3)cc2)C(c2ccc(OCC3CO3)cc2)c2ccc(OCC3CO3)cc2)ccc1OCC1CO1 (stereo not given) 39.5 µM

outcome, inactive:
CC(=O)c1ccc2c(c1)CCCC2, O=C(OCC1CCC2OC2C1)C1CCC2OC2C1 (stereo not given), CO[Si](CCC1CCC2OC2C1)(OC)OC (stereo not given), Cc1cccc(N(C)C(=S)Oc2ccc3ccccc3c2)c1, CCCCCc1ccc(Cl)cc1, CC(C)c1ccc(C=O)cc1, c1ccc2c(c1)ccc1cc3c(ccc4ccccc43)cc12, O=C1CCCC(=O)O1, O=C(c1ccccc1)C1CCC1, CC(=O)C=CC1C(C)=CCC(C)C1(C)C (stereo not given), CCCCCCOc1cc(C)c(O)c(C)c1C, OC1OCCOC1O (stereo not given), CC(=O)Oc1ccc(C(C)=O)cc1, CO[Si](OC)(OC)c1ccccc1, Nc1ccc(N)c(Cl)c1, C=CC(=O)OCCOC1C2CCC1C1CC=CC12 (stereo not given), C=C[C@](C)(O)CC[C@@H]1[C@@]2(C)CCCC(C)(C)[C@@H]2CC[C@@]1(C)O, O=C1CCC(=O)N1Cl, CC(=O)OCc1ccco1, CC(CC=O)CCCC(C)(C)O (stereo not given), Nc1nc2ccccc2[nH]1, CCC(C)(C)C1CCCCC1OC(C)=O (stereo not given), CC(CC=O)c1ccccc1 (stereo not given), O=C1C(N(CO)C(=O)NCO)N(CO)C(=O)N1CO (stereo not given), CCc1ccc2c(c1)C(=O)c1ccccc1C2=O, CC(C)(Oc1ccc(C2CC2(Cl)Cl)cc1)C(=O)O (stereo not given), Cc1cc(C)c(C)c(O)c1, CCOc1ccc(N)c([N+](=O)[O-])c1, C(=CC=Nc1ccccc1)C=CNc1ccccc1, COC=O, Cc1ccc(OC(=O)CC(C)C)cc1, O=S(=O)(Oc1ccc(Cl)cc1Cl)c1ccccc1, CC1=NC(C)OC1C (stereo not given), COC(=O)c1c(C)cc(O)c(C)c1O, O=S(=O)(O)c1cc(S(=O)(=O)O)c2ccc3c(S(=O)(=O)O)cc(S(=O)(=O)O)c4ccc1c2c43
